Measured values published in PubChem BioAssay (NCATS).
Inconclusive results are not listed. Activity calls are given as the source filed them. The call rests on the fitted dose curve; in most records, active means well fitted inhibition curve with a large enough effect; inconclusive means small, poorly fitted or top-dose-only effect; inactive means no such curve, though single readings can be large or run the other way.

Assay: Counterscreen for APE1 Inhibitors: Fluorescent Dye Displacement Validation Assay (AID 1707)
Conditions: fluorescent dye displacement from DNA; series mostly up to 57.1 µM; activity change, negative = inhibition: at the top concentration
Text: In order to distinguish true inhibitors of DNA-processing enzymes from promiscuous DNA-binding compounds among screening assay hits, we developed a homogeneous and miniaturized assay based on fluorescent dye displacement test as originally described by Tse and Boger (Accounts of Chemical Research (2004) 37: 61-69). The assay is based on the strong enhancement of fluorescence when Thiazole Orange (ThO) binds to double-stranded DNA: conversely, in the presence of a DNA-binding compound, Thiazole Orange is displaced from the DNA and its fluorescence is reduced.
Buffer. 50 mM Tris-HCl (pH7.5) containing 50mM NaCl, 2 mM MgCl2, and 0.01% Tween-20.
Buffer containing 250 nM ThO in columns 3 and 4 as negative control (no dsDNA).
Reaction mixture: 250 nM ThO and 50 nM dsDNA at final concentration dispensed throughout the plate: in columns 1, 2, 5-48. Column 1 is neutral (100% activity).
5''TAMRA- TC ACC FTC GTA CGA CTC
3'' AG TGG GAG CAT GCT GAG
where F denotes tetrahydrofuran.
Control: Pintool transfer of control compound WB64 (W4761, Sigma-Aldrich) to column 2 of all assay plates as a two-fold 16-point dilution in duplicate (concentration range 5.75 uM - 0.175 nM).
Four uL of reaction mixtures were dispensed to 1536-well Greiner black solid bottom plates. Compounds (23 nL) were transferred […] in order to measure the endpoint fluorescence using 480 nm excitation and 540 nm emission fluorescence protocol.
Potency means the concentration at half of the fitted maximal effect.

With `NCCc1c[nH]c2ccc(O)cc12` as the compound, how does the “activity change, negative = inhibition” value read?
Its value is 3.42% (inactive).

Which “activity change, negative = inhibition” value does the source give for `NC(N)=NOCCC(N)C(=O)O` (stereo not given) here?
The value was -1.09% (inactive).

With `CCCN1CCO[C@@H]2c3cc(O)ccc3OC[C@H]21` as the compound, how does the Potency read?
The Potency was “inactive”.

Which “activity change, negative = inhibition” value does the source give for `NC1CC1c1ccccc1` (stereo not given) here?
Its value is 1.32% (inactive).

Which “activity change, negative = inhibition” value does the source give for `CCCN(CCC)[C@@H]1CCc2ccc(O)cc2C1` here?
Its value is 0.193% (inactive).

With `CC[C@@]1(O)C(=O)OCc2c1cc1n(c2=O)Cc2cc3ccccc3nc2-1` as the compound, how does the “activity change, negative = inhibition” value read?
The value was 92% (inactive).

With `CNCCc1ccc(O)c(O)c1` as the compound, how does the “activity change, negative = inhibition” value read?
Its value is 3.71% (inactive).

For `NCCc1c[nH]c2ccccc12`, which “activity change, negative = inhibition” value is on record?
Its value is 2.63% (inactive).

Which “activity change, negative = inhibition” value does the source give for `O=C(Cc1ccc(Cl)c(Cl)c1)N1CCCCC1CN1CCCC1` (stereo not given) here?
The value was 6.23% (inactive).

With `c1ccc(CCCN2CCN(CCOC(c3ccccc3)c3ccccc3)CC2)cc1` as the compound, how does the “activity change, negative = inhibition” value read?
The value was -2.33% (inactive).

With `CC(Cc1ccc(O)cc1)NCC(O)c1cc(O)cc(O)c1` (stereo not given) as the compound, how does the “activity change, negative = inhibition” value read?
The value was 0.976% (inactive).

For `Cc1nccc2c1[nH]c1ccccc12`, which “activity change, negative = inhibition” value is on record?
Its value is -3.74% (inactive).

With `Cn1cnc(CCN)c1` as the compound, how does the “activity change, negative = inhibition” value read?
The value was 1.21% (inactive).

For `CC(=O)NCCc1c[nH]c2ccccc12`, which “activity change, negative = inhibition” value is on record?
The value was 1.14% (inactive).

With `CN[C@@H](C)[C@H](O)c1ccccc1` as the compound, how does the “activity change, negative = inhibition” value read?
Its value is -1.93% (inactive).

For `C[N+]1(C)C2CCC1CC(OC(=O)C(CO)c1ccccc1)C2` (stereo not given), which Potency is on record?
The Potency was “inactive”.

With `CN1C2CCC1CC(OC(=O)c1cc(Cl)cc(Cl)c1)C2` (stereo not given) as the compound, how does the “activity change, negative = inhibition” value read?
Its value is 2.05% (inactive).

For `C=CCN1CC[C@]23CCCCC2[C@H]1Cc1ccc(O)cc13` (stereo not given in full), which “activity change, negative = inhibition” value is on record?
Its value is 3.5% (inactive).

For `Oc1ccc2c3c1O[C@H]1c4[nH]c5c(c4C[C@@]4(O)[C@@H](C2)N(CC2CC2)CC[C@]314)C[C@@]1(O)[C@H]2Cc3ccc(O)c4c3[C@@]1(CCN2CC1CC1)[C@H]5O4`, which “activity change, negative = inhibition” value is on record?
The value was 0.946% (inactive).

For `C[N+](C)(C)CC(=O)O`, which “activity change, negative = inhibition” value is on record?
Its value is -4.09% (inactive).

For `COc1ccc2c(c[n+](C)c3c4cc5c(cc4ccc23)OCO5)c1OC`, which Potency is on record?
Its Potency is 14.1 µM (active).

For `NC(CP(=O)(O)O)C(=O)O` (stereo not given), which “activity change, negative = inhibition” value is on record?
Its value is 3.38% (inactive).

With `CC(C)Oc1cccnc1N(C)C1CCN(Cc2ccccc2)CC1` as the compound, how does the “activity change, negative = inhibition” value read?
The value was 2.93% (inactive).

With `CCCN(CCC)C1CCc2ccc(O)cc2C1` (stereo not given) as the compound, how does the “activity change, negative = inhibition” value read?
The value was 2.46% (inactive).

Which “activity change, negative = inhibition” value does the source give for `CC1=NN=C(c2ccc(N)cc2)c2cc3c(cc2C1)OCO3` here?
The value was -1.17% (inactive).

For `O=C(O)[C@@H]1CCN1`, which “activity change, negative = inhibition” value is on record?
The value was -0.606% (inactive).

For `CC(=O)[C@H]1CCC2C3CC[C@H]4C[C@H](O)CC[C@]4(C)C3CC[C@@]21C` (stereo not given in full), which “activity change, negative = inhibition” value is on record?
Its value is 0.488% (inactive).

Which “activity change, negative = inhibition” value does the source give for `NC(=NCCC[C@H](N)C(=O)O)N[N+](=O)[O-]` here?
Its value is 0.584% (inactive).

For `Cc1c(C(=O)c2cccc3ccccc23)c2cccc3c2n1[C@H](CN1CCOCC1)CO3`, which “activity change, negative = inhibition” value is on record?
Its value is 2.3% (inactive).

For `C[C@]12N[C@H](Cc3ccccc31)c1ccccc12`, which “activity change, negative = inhibition” value is on record?
The value was -5.67% (inactive).

With `S=C(NC1CCCCC1)N1CCC(c2cnc[nH]2)CC1` as the compound, how does the “activity change, negative = inhibition” value read?
The value was 5.29% (inactive).

Which “activity change, negative = inhibition” value does the source give for `NCc1cc(=O)[nH]o1` here?
Its value is 1.31% (inactive).

For `O=C1CCCN1CC#CCN1CCCC1`, which “activity change, negative = inhibition” value is on record?
Its value is 0.792% (inactive).

Which “activity change, negative = inhibition” value does the source give for `CN[C@@H]1C[C@@H](c2ccc(Cl)c(Cl)c2)c2ccccc21` here?
The value was 0.667% (inactive).

Which “activity change, negative = inhibition” value does the source give for `O=C(O)CC[N+](=O)[O-]` here?
The value was 3.59% (inactive).

Which “activity change, negative = inhibition” value does the source give for `Clc1cnc(Oc2ccc(Oc3ncc(Cl)cc3Cl)cc2)c(Cl)c1` here?
The value was 1.37% (inactive).

With `CS(=N)(=O)CC[C@H](N)C(=O)O` (stereo not given in full) as the compound, how does the “activity change, negative = inhibition” value read?
The value was 2.05% (inactive).

Which “activity change, negative = inhibition” value does the source give for `O=C(O)Cc1cnc[nH]1` here?
Its value is 0.253% (inactive).

With `CC[C@@H]1C(=O)OC[C@@H]1Cc1cncn1C` as the compound, how does the Potency read?
Its Potency is “inactive”.

With `NC(=O)CN1CC(O)CC1=O` (stereo not given) as the compound, how does the “activity change, negative = inhibition” value read?
Its value is -0.97% (inactive).
